Measurements: PubChem BioAssay (NCI)
This is part of a sample that, as a whole, favours compounds with a hit. Of some 83,000 tested, about 20% had one in any assay.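 Percent growth is the endpoint: 0 to 100 indicates growth inhibition (40 means 60% inhibition), 0 means no net growth, and negative values indicate cell death.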 Unmarked numbers belong to inactive results. The source made the active and inactive calls. The calls were made as follows: active = growth percent below 10; inactive = the rest.

Key:
Experiment in all cases: NCI-60 one-dose screen, 48 h (100 = growth as untreated, 0 = no growth, -100 = all killed)
Conditions in all cases: 10 µM
[1] = system: NCI-H23 lung
[2] = system: NCI-H226 lung
[3] = system: NCI-H322M lung
[4] = system: HOP-62 NSCLC
[5] = system: NCI-H460 lung
[6] = system: NCI-H522 lung
[7] = system: A549/ATCC NSCLC
[8] = system: 786-0 renal
[9] = system: COLO 205 colon
[10] = system: DU-145 prostate
[11] = system: K-562 leukemia
[12] = system: MALME-3M melanoma
[13] = system: MDA-MB-231 breast
[14] = system: RXF 393 renal
[15] = system: SF-268 CNS
[16] = system: SF-295 CNS
[17] = system: SF-539 CNS
[18] = system: UACC-257 melanoma
[19] = system: M14 melanoma
[20] = system: HCT-15 colon

CCOCC(=O)C(C#N)c1ccc(Cl)c(Cl)c1 (stereo not given)
growth [1]: 106%
growth [2]: 88.8%
growth [3]: 102%
growth [4]: 90.9%
growth [5]: 107%
growth [6]: 94.4%
growth [7]: 101%
growth [8]: 101%
growth [9]: 115%
growth [10]: 113%
growth [11]: 94.6%
growth [12]: 106%
growth [13]: 105%
growth [14]: 94.8%
growth [15]: 106%
growth [16]: 89.3%
growth [17]: 94.8%
growth [18]: 92%
growth [19]: 113%
growth [20]: 89.9%

Cn1c(N)c(N=Nc2ccc(S(=O)(=O)Nc3nccs3)cc2)c(=O)n(C)c1=O
growth [1]: 94%
growth [2]: 104%
growth [3]: 92.9%
growth [4]: 105%
growth [5]: 109%
growth [6]: 82.2%
growth [7]: 105%
growth [8]: 98.1%
growth [9]: 105%
growth [10]: 106%
growth [11]: 90.2%
growth [12]: 86.8%
growth [13]: 111%
growth [14]: 130%
growth [15]: 103%
growth [16]: 91%
growth [17]: 98.3%
growth [18]: 95.6%
growth [19]: 101%
growth [20]: 110%

O=C(C[P+](c1ccccc1)(c1ccccc1)c1ccccc1)C[P+](c1ccccc1)(c1ccccc1)c1ccccc1
growth [1]: -14.5% (active)
growth [2]: -71.8% (active)
growth [3]: -59.3% (active)
growth [4]: -59.8% (active)
growth [5]: -68.3% (active)
growth [6]: -83.8% (active)
growth [7]: -27.9% (active)
growth [8]: -97.9% (active)
growth [9]: -27.9% (active)
growth [10]: -94% (active)
growth [11]: -34.2% (active)
growth [12]: -86.5% (active)
growth [13]: -71.3% (active)
growth [14]: -70.2% (active)
growth [15]: -86.3% (active)
growth [16]: -72.4% (active)
growth [17]: -98.2% (active)
growth [18]: -82.3% (active)
growth [19]: -75.4% (active)
growth [20]: -77.6% (active)

CN(Cc1ccccc1)Cc1ccc([N+](=O)[O-])cc1I
growth [1]: 107%
growth [2]: 94.5%
growth [3]: 92.9%
growth [4]: 101%
growth [5]: 97.3%
growth [6]: 86.7%
growth [7]: 93.6%
growth [8]: 97.8%
growth [9]: 104%
growth [10]: 95.6%
growth [11]: 91.7%
growth [12]: 84%
growth [13]: 101%
growth [14]: 88.2%
growth [15]: 98%
growth [16]: 104%
growth [17]: 100%
growth [18]: 103%
growth [19]: 102%
growth [20]: 92.2%

CN(C)c1ccc(-c2cc(-c3cccc(NS(C)(=O)=O)c3)nc(N)c2C#N)cc1
growth [1]: 21.5%
growth [2]: 39.6%
growth [3]: 21.1%
growth [4]: 44.1%
growth [5]: 5.32% (active)
growth [6]: 7.63% (active)
growth [7]: 25.9%
growth [8]: 31%
growth [9]: -71.2% (active)
growth [10]: -25.5% (active)
growth [11]: 10.9%
growth [12]: -7.09% (active)
growth [13]: -8.96% (active)
growth [14]: 20.3%
growth [15]: 20.8%
growth [16]: 0.228% (active)
growth [17]: 3.52% (active)
growth [18]: 80.4%
growth [19]: 11.6%
growth [20]: 24%

Nc1cc2c(cc1Cl)-c1ccc([N+](=O)[O-])cc1/C2=N\O
growth [1]: 83.4%
growth [2]: 93.3%
growth [3]: 50.1%
growth [4]: 111%
growth [5]: 48.8%
growth [6]: 69.8%
growth [7]: 59.2%
growth [8]: 90.8%
growth [9]: 109%
growth [10]: 63%
growth [11]: 30.5%
growth [12]: 90.7%
growth [13]: 105%
growth [14]: 104%
growth [15]: 79.1%
growth [16]: 74.8%
growth [17]: 75.9%
growth [18]: 103%
growth [19]: 78.2%
growth [20]: 62.9%

O=C1C(=O)c2ccccc2C(O)=C1CCCc1ccc(C2CCCCCC2)cc1
growth [1]: 23.4%
growth [2]: 37.6%
growth [3]: 23.7%
growth [4]: 40.8%
growth [5]: 11.6%
growth [6]: 42%
growth [7]: 22.7%
growth [8]: 55.7%
growth [9]: 36.5%
growth [10]: 44%
growth [11]: 23.7%
growth [12]: 13.5%
growth [13]: 68.4%
growth [14]: 68.1%
growth [15]: 53.9%
growth [16]: -0.205% (active)
growth [17]: 37.9%
growth [18]: 44%
growth [19]: 49.3%
growth [20]: 25.2%

O=C(Nc1cccc(-n2cc(-c3ccncc3)c(-c3ccc(O)c(Cl)c3)n2)c1)Nc1ccc(Cl)c(Cl)c1
growth [1]: 5.31% (active)
growth [2]: 51.1%
growth [3]: -6.78% (active)
growth [4]: 8.83% (active)
growth [5]: -4.26% (active)
growth [6]: -13.1% (active)
growth [7]: 0.252% (active)
growth [8]: -6.94% (active)
growth [9]: 77.8%
growth [10]: 11.5%
growth [11]: 5.72% (active)
growth [12]: -27% (active)
growth [13]: -44.9% (active)
growth [14]: -26.2% (active)
growth [15]: 10.9%
growth [16]: -40.4% (active)
growth [17]: -19.8% (active)
growth [18]: -42.7% (active)
growth [19]: -50.3% (active)
growth [20]: 14.1%

CC(=O)N1N=C(c2ccc(Cl)cc2)CC1c1sc(Cl)nc1Cl (stereo not given)
growth [1]: 87.4%
growth [2]: 43.1%
growth [3]: 62.9%
growth [4]: 103%
growth [5]: 107%
growth [6]: 81%
growth [7]: 78.5%
growth [8]: 84.7%
growth [9]: 108%
growth [10]: 74.7%
growth [11]: 66.1%
growth [12]: 94.8%
growth [13]: 82.1%
growth [14]: 80.5%
growth [15]: 80.1%
growth [16]: 80.3%
growth [17]: 104%
growth [18]: 91.9%
growth [19]: 94.6%
growth [20]: 96.3%

CC1(C)Cc2c(sc3ncn4nc(-c5ccc(O)cc5)nc4c23)CO1
growth [1]: 90.9%
growth [2]: 57.9%
growth [3]: 90.4%
growth [4]: 79.2%
growth [5]: 63.2%
growth [6]: 53.5%
growth [7]: 63%
growth [8]: 74.9%
growth [9]: 114%
growth [10]: 76.1%
growth [11]: 76.8%
growth [12]: 68.2%
growth [13]: 70.5%
growth [14]: 66.3%
growth [15]: 64.1%
growth [16]: 76.2%
growth [17]: 75.1%
growth [18]: 89.7%
growth [19]: 86.6%
growth [20]: 75.1%

COc1ccc(-c2ccc(-c3ccc(C(=N)N)cn3)o2)cc1
growth [1]: 85.1%
growth [2]: 78.7%
growth [3]: 77.6%
growth [4]: 72.1%
growth [5]: 82.2%
growth [6]: 76.6%
growth [7]: 69.5%
growth [8]: 91.3%
growth [9]: -41.2% (active)
growth [10]: 88.6%
growth [11]: 24.7%
growth [12]: 39.4%
growth [13]: 47.4%
growth [14]: 85.7%
growth [15]: 81.2%
growth [16]: 68.7%
growth [17]: 79.7%
growth [18]: 62.8%
growth [19]: 75.3%
growth [20]: 59.8%

COc1cccc(C(=O)Nc2ccc(CN3CCc4nc5cc(OC)c(OC)cc5cc43)cc2)c1
growth [1]: 56.9%
growth [2]: 68.4%
growth [3]: 61.7%
growth [4]: 81%
growth [5]: 9.4% (active)
growth [6]: 42.7%
growth [7]: 36.5%
growth [8]: 64.1%
growth [9]: 44.1%
growth [10]: 46.1%
growth [11]: 24.5%
growth [12]: 51.8%
growth [13]: 48%
growth [14]: 48.7%
growth [15]: 47%
growth [16]: 65.7%
growth [17]: 66.5%
growth [18]: 35.9%
growth [19]: 38.1%
growth [20]: 47.7%

CCOC(=O)CCC(NC(=O)c1ccc(N)cc1)C(=O)OCC (stereo not given)
growth [1]: 99.1%
growth [2]: 103%
growth [3]: 108%
growth [4]: 96%
growth [5]: 118%
growth [6]: 80.5%
growth [7]: 99.4%
growth [8]: 110%
growth [9]: 105%
growth [10]: 112%
growth [11]: 112%
growth [12]: 88.2%
growth [13]: 126%
growth [14]: 129%
growth [15]: 99.7%
growth [16]: 136%
growth [17]: 97.6%
growth [18]: 101%
growth [19]: 91.3%
growth [20]: 98.7%

COc1ccc(Cl)cc1-n1nnc(-c2nc3ccccc3[nH]2)c1N
growth [1]: 92.8%
growth [2]: 60%
growth [3]: 75%
growth [4]: 37.3%
growth [5]: 27.7%
growth [6]: 68.6%
growth [7]: 61.8%
growth [8]: 58.1%
growth [9]: 98.1%
growth [10]: 93.4%
growth [11]: 94.5%
growth [12]: 63.8%
growth [13]: 86.1%
growth [14]: 74.2%
growth [15]: 62.6%
growth [16]: 58.7%
growth [17]: 91.6%
growth [18]: 95.4%
growth [19]: 89.3%
growth [20]: 94.1%

COc1ccc2c(c1OC)O/C(=C\c1ncc([N+](=O)[O-])n1C)C2=O
growth [1]: -17.1% (active)
growth [2]: 66.6%
growth [3]: 84.1%
growth [4]: 56%
growth [5]: -20.8% (active)
growth [6]: -54.5% (active)
growth [7]: 19.3%
growth [8]: 17.9%
growth [9]: -55.6% (active)
growth [10]: -24.7% (active)
growth [11]: 28.8%
growth [12]: -68.9% (active)
growth [13]: -20.7% (active)
growth [14]: -65.7% (active)
growth [15]: -5.54% (active)
growth [16]: 55.3%
growth [17]: 63.5%
growth [18]: -55.8% (active)
growth [19]: -59.1% (active)
growth [20]: 1.65% (active)

O=S(=O)(NCCNc1nccc(-c2c(-c3ccc(F)cc3)nc3sccn23)n1)c1ccc2ccccc2c1
growth [1]: 90.8%
growth [2]: 92.7%
growth [3]: 73%
growth [4]: 88.5%
growth [5]: 55%
growth [6]: 75.5%
growth [7]: 43.8%
growth [8]: 89.4%
growth [9]: 57.4%
growth [10]: 78.8%
growth [11]: 54.6%
growth [12]: 81.2%
growth [13]: 98.3%
growth [14]: 91.3%
growth [15]: 68.3%
growth [16]: 68.2%
growth [17]: 104%
growth [18]: 71%
growth [19]: 82.9%
growth [20]: 76.4%
